Experimental findings from PubChem BioAssay (Tox21) are described below.

Assay [1] is described as follows: qHTS assay to identify small molecule antagonists of the glucocorticoid receptor (GR) signaling pathway - cell viability counter screen (AID 720693). Also: nearly all actives have a fitted effect of over 55% in size.
A short description of assay [2]: qHTS assay for identifying genotoxic compounds that show differential cytotoxicity against isogenic chicken DT40 cell lines with known DNA damage response pathways - wild type cell line (AID 743012). Also: nearly all actives have a fitted effect of over 60% in size. Also: potency is read from the fitted curve at half-maximal effect. Put shortly: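 Quantitative HTS on parental DT40 cells: 40 h compound treatment at 37 C/5% CO2, with viability then determined by CellTiter-Glo luminescence. Values serve as the DNA repair-proficient reference for differential cytotoxicity.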

Assay [3] is described as follows: qHTS assay for identifying genotoxic compounds that show differential cytotoxicity against isogenic chicken DT40 cell lines with known DNA damage response pathways - Rad54/Ku70 mutant cell line (AID 743015). Also: nearly all actives have a fitted effect of over 60% in size. Also: potency is read from the fitted curve at half-maximal effect. In general terms: Quantitative high-throughput screening tests each substance at several concentrations.
The target in assay [4] is Androgen receptor (Homo sapiens) (UniProt P10275). Briefly: qHTS assay to identify small molecule antagonists of the androgen receptor (AR) signaling pathway (AID 743035; active = well fitted inhibition curve with a large enough effect in the signal ratio in the repeat runs, not every such curve was filed as active; the % refers to the signal ratio; also: potency is read from the fitted curve at half-maximal effect). Put shortly:
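Cell line: GeneBLAzer AR-UAS-bla GripTite (HEK293). Stimulus: R1881 added after compound. Exposure: 16 h, 37C, 5% CO2. Readout: LiveBLAzer B/G FRET fluorescence after 2 h at room temperature.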

Assay [5] has the same target. Briefly: qHTS assay to identify small molecule agonists of the androgen receptor (AR) signaling pathway (AID 743036; active = well fitted activation curve with a large enough effect in the signal ratio in the repeat runs, with a control signal flat, not every such curve was filed as active; the % refers to the signal ratio). Put shortly:
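Fluorescence from a beta-lactamase FRET substrate served as read-out in AR-UAS-bla GripTite HEK293 cells. Cells were treated with DMSO-dissolved compounds for 16 h at 37C, then with LiveBLAzer B/G substrate for 2 h at room temperature.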

For assay [6] the target is unchanged. Briefly: qHTS assay to identify small molecule agonists of the androgen receptor (AR) signaling pathway using the MDA cell line (AID 743040; also: nearly all actives have a fitted effect of over 20% in size). Summed up:
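MDA-kb2 breast carcinoma cells carrying MMTV-luciferase (responsive to AR and GR), plated 5 h then treated 16 h with compounds at 37C, 0% CO2. Read-out was ONE-Glo luminescence after 30 min at room temperature.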

The nature of assay [7]: qHTS assay to identify small molecule antagonists of the androgen receptor (AR) signaling pathway using the MDA cell line - cell viability counter screen (AID 743041; also: nearly all actives have a fitted effect of over 45% in size). Put shortly:
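MDA-kb2 AR-luc cells (MMTV-luciferase, AR/GR responsive) treated with compounds plus R1881 agonist for 16 h at 37C. CellTiter-Fluor added at 15.5 h; fluorescence read after 30 min in the same wells.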

The target of assay [8] is Androgen receptor (Homo sapiens) (UniProt P10275). Briefly: qHTS assay to identify small molecule antagonists of the androgen receptor (AR) signaling pathway using the MDA cell line (AID 743042; also: nearly all actives have a fitted effect of over 55% in size). Put shortly:
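MDA-kb2 breast carcinoma cells carrying MMTV-luciferase (AR/GR responsive) were co-treated with compounds and the agonist R1881 for 16 h at 37C. Inhibition read as ONE-Glo luminescence; CellTiter-Fluor fluorescence measured in parallel for cytotoxicity.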

Assay [9] can be described thus: qHTS assay to identify small molecule antagonists of the thyroid receptor (TR) signaling pathway - cell viability counter screen (AID 743064). Also: nearly all actives have a fitted effect of over 50% in size. Also: potency is read from the fitted curve at half-maximal effect. Summed up:
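Fluorescence from CellTiter-Fluor, added after 23.5 h exposure at 37 °C, reported viability of GH3.TRE-Luc cells co-treated with compound and 1 nM T3. Measured in the same wells as the luciferase TR readout.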

The nature of assay [10]: qHTS assay to identify small molecule antagonists of the thyroid receptor (TR) signaling pathway (AID 743065). Also: nearly all actives have a fitted effect of over 55% in size. Also: potency is read from the fitted curve at half-maximal effect. Put shortly: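 GH3.TRE-Luc rat pituitary cells (two TREs driving luciferase) were dosed with compound, then stimulated with 1 nM T3 (final) for 23.5 h at 37 C. ONE-Glo luminescence was the read-out, with CellTiter-Fluor fluorescence as the cytotoxicity counter-screen.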

Assay [11] can be described thus: qHTS assay to identify small molecule antagonists of the estrogen receptor alpha (ER-alpha) signaling pathway - cell viability counter screen (AID 743074; calls by dose curve;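 also: HEK293 cells carrying ER-alpha-UAS-bla reporter stimulated with 17beta-estradiol; nearly all actives have a fitted effect of over 45% in size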).
Assay [12] is described as follows: qHTS assay to identify small molecule antagonists of the estrogen receptor alpha (ER-alpha) signaling pathway using the BG1 cell line - cell viability counter screen (AID 743081).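 Also: compound given together with 17beta-estradiol as the ER stimulus; series mostly up to about 70 µM; nearly all actives have a fitted effect of over 45% in size.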
For the next assay, the target named is Aromatase (Homo sapiens) (UniProt P11511). Briefly: qHTS assay to identify aromatase inhibitors (AID 743083). Also: series mostly up to about 70 µM; nearly all actives have a fitted effect of over 55% in size.
Chain of Aromatase (Homo sapiens) (P11511 whole entry, looked up): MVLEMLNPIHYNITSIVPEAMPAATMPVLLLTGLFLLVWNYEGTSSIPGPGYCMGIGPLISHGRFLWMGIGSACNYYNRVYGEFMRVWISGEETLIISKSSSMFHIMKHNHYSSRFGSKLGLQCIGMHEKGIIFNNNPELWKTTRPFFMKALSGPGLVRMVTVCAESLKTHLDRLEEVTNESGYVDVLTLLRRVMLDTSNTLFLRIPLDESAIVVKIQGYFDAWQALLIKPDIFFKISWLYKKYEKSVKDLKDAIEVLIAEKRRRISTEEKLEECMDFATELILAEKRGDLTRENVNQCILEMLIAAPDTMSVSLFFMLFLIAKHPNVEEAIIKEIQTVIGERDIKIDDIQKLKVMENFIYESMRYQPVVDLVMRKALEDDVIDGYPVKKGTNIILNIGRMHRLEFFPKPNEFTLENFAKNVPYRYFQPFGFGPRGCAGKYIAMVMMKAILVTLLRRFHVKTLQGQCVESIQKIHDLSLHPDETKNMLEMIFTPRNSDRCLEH
Assay [13] is described as follows: qHTS assay to identify small molecule antagonists of the androgen receptor (AR) signaling pathway - cell viability counter screen (AID 743033; also: nearly all actives have a fitted effect of over 45% in size).
Assay [14] deals with thyroid hormone receptor (rat, GH3 cells). Briefly: qHTS assay to identify small molecule agonists of the thyroid receptor (TR) signaling pathway (AID 743066; calls by dose curve).
In assay [15] the target is Estrogen receptor (Homo sapiens) (UniProt P03372). Briefly: qHTS assay to identify small molecule antagonists of the estrogen receptor alpha (ER-alpha) signaling pathway (AID 743069; active = well fitted curve in the direction sought with a large enough effect in the signal ratio in the repeat runs, not every such curve was filed as active; the % refers to the signal ratio). Summed up: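 HEK293 ER-alpha-UAS-bla GripTite cells, held overnight in 2% charcoal-stripped FBS, 5,000 cells/well, preincubated 4 h, then compound plus 17beta-estradiol for 18 h at 37C. Beta-lactamase read by LiveBLAzer B/G FRET substrate, 2 h at room temperature.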
Chain of Estrogen receptor (Homo sapiens) (P03372 whole entry, looked up): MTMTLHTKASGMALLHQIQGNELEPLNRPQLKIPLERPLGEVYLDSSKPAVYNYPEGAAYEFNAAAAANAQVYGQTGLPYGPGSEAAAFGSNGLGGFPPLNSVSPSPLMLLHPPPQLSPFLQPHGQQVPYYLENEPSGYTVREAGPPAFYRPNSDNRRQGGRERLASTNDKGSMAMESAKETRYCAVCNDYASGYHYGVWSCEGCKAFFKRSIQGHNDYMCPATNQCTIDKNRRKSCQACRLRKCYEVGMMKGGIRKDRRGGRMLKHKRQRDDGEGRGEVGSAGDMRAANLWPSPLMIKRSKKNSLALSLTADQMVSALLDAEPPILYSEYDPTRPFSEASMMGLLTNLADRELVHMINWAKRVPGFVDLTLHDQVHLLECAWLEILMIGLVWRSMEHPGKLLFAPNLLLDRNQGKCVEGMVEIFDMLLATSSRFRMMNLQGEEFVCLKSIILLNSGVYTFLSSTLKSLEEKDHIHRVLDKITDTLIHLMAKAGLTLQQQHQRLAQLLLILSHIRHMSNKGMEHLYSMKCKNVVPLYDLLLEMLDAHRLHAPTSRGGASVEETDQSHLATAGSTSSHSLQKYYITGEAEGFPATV

Assay [16] shares this target. Briefly: qHTS assay to identify small molecule agonists of the estrogen receptor alpha (ER-alpha) signaling pathway (AID 743075; calls by dose curve).
Assay [17] shares this target. Briefly: qHTS assay to identify small molecule agonists of the estrogen receptor alpha (ER-alpha) signaling pathway using the BG1 cell line (AID 743079). Also: nearly all actives have a fitted effect of over 20% in size.
Assay [18] can be described thus: qHTS assay to identify small molecule antagonists of the estrogen receptor alpha (ER-alpha) signaling pathway using the BG1 cell line (AID 743080; calls by dose curve;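 also: BG1 cells stimulated with 17beta-estradiol alongside compound; series mostly up to about 70 µM; nearly all actives have a fitted effect of over 25% in size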). Summed up:
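Readout is ONE-Glo luminescence, taken 30 min at room temperature after reagent addition, preceded by a CellTiter-Fluor viability read; BG1-Luc-4E2 cells had received compound and 17beta-estradiol for 21.5 h at 37 C.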

A short description of assay [19]: qHTS assay for identifying genotoxic compounds that show differential cytotoxicity against isogenic chicken DT40 cell lines with known DNA damage response pathways - Rev3 mutant cell line (AID 743014). Also: nearly all actives have a fitted effect of over 55% in size.

Inconclusive results are not listed. Activity calls are given as the source filed them. Unless noted, calls follow the shape of the dose curve; as a rule, active = well fitted curve in the direction sought with a large enough effect in the repeat runs; inconclusive = weak or mixed curves; inactive = no such curve, though single readings can be large; an effect the other way counts as inactive or inconclusive.

Chain of Androgen receptor (Homo sapiens) (P10275 whole entry, looked up): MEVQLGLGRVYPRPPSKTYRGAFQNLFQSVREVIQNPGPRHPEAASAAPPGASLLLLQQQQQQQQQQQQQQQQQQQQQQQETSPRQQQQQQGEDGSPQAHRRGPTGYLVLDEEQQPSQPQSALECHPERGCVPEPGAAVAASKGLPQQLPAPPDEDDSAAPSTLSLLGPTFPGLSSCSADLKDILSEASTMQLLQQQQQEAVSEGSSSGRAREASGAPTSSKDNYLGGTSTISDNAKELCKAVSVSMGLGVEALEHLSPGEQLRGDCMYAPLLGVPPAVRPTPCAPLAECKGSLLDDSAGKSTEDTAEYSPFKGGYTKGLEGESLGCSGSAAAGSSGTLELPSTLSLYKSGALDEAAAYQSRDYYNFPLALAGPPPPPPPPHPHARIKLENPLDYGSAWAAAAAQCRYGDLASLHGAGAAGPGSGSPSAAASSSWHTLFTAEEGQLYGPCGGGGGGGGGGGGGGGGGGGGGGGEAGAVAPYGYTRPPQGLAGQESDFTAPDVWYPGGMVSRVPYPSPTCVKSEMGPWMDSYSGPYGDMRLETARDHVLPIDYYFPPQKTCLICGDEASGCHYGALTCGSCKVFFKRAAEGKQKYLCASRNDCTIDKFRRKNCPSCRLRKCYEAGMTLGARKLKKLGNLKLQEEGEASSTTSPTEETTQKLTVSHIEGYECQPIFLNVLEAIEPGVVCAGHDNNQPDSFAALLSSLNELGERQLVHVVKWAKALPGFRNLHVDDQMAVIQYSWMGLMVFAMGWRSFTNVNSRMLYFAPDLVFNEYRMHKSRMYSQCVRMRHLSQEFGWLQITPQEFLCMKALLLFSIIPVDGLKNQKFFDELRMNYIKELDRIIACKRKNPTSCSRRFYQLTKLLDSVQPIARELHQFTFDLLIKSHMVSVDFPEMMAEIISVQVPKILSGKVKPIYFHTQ

As for `O=C(CN1CCN(Cc2ccc3c(c2)OCO3)CC1)N1c2ccccc2Sc2ccccc21`, the Potency entry in assay [1] and in assay [11] was “inactive” in each case. Besides, the Potency in assay [2] was 13.3 µM (active); in assay [3], 26.6 µM (active); in assay [4] it was 26.8 µM (active); in assay [9] it was 29.8 µM (active); in [10], 26.6 µM (active). In addition, the compound was classed as inactive (in assay [5]; in assay [6]; in [7]; in assay [8]; in assay [12]; in the assay with Aromatase (Homo sapiens)).

Take `FC(F)(F)/C(=N\OCC1OCCO1)c1ccc(Cl)cc1`: the Potency result in assay [1], in assay [2], in assay [3], in [9], in [10] and in assay [14] was “inactive” throughout. The Potency result in assay [15], in assay [11], in assay [16] and in assay [17] was “inactive” in each case. Also, the result (in [13]; in assay [18]; in assay [12]; in the assay with Aromatase (Homo sapiens)) was inactive.

Consider `CCCCC(C)C(=O)O` (stereo not drawn), for which the Potency entry in assay [1], in [2], in assay [19], in assay [3], in assay [10] and in assay [14] was “inactive” in each case. In assay [11], the Potency entry was “inactive”. For the same compound, the compound was called inactive (in assay [7]; in [12]; with Aromatase (Homo sapiens)).

As for `O=S1(=O)CCCC1`, the Potency entry in assay [1], in assay [2], in assay [3], in [10], in [14] and in [15] was “inactive” each time. In addition, the Potency result in [11], in assay [16] and in [17] was “inactive” throughout. For the same compound, the compound was classed as inactive (in [13]; in assay [7]; in [18]; in assay [12]; with Aromatase (Homo sapiens)).

On to `O=C(O)Cc1cccc(-c2cc(CCCCCCc3ccc(O[C@H]4O[C@H](CO)[C@@H](O)[C@H](O)[C@@H]4O)c(-c4cccc(CC(=O)O)c4)c3)ccc2O[C@H]2O[C@H](CO)[C@@H](O)[C@H](O)[C@@H]2O)c1`, for which the Potency result in assay [1], in [2], in assay [3], in assay [10] and in assay [14] was “inactive” each time. Also, the compound was classed as inactive (in assay [7]; in assay [12]; with Aromatase (Homo sapiens)).

For the compound `O=C(/C=C/c1ccccc1)NCCO`, the Potency result in assay [1], in assay [2], in assay [3], in assay [9], in assay [10] and in assay [14] was “inactive” in each case. The Potency result in [15], in [11], in assay [16] and in assay [17] was “inactive” each time. The compound was called inactive (in [13]; in assay [7]; in [18]; in [12]; with Aromatase (Homo sapiens)).

As for `CCCCCCCCCCCCOC(C)=O`, the Potency result in assay [1], in [2], in [3], in assay [9], in [10] and in assay [14] was “inactive” throughout. For the same compound, the Potency entry in [15], in [11], in [16] and in assay [17] was “inactive” throughout. In addition, the result (in [13]; in [7]; in assay [18]; in assay [12]; with Aromatase (Homo sapiens)) was inactive.

Take `CN(C1CCCCC1)S(=O)(=O)c1ccccc1N`: the Potency result in [1], in assay [9], in [10], in [14] and in assay [11] was “inactive” each time. In addition, the Potency in assay [2] is 30.6 µM (active); in assay [3] it was 54.5 µM (active). The outcome (in [7]; in assay [12]; with Aromatase (Homo sapiens)) was inactive.

With `OC[C@@H](O)[C@H](O)[C@@H](O)[C@@H](O)CO`, the Potency entry in assay [1], in assay [19], in assay [3], in [14], in [15] and in assay [11] was “inactive” throughout. For the same compound, the Potency entry in [16] and in assay [17] was “inactive” each time. The compound was called inactive (in assay [13]; in assay [7]; in assay [18]; in [12]; with Aromatase (Homo sapiens)).

`O=C1OC(=O)c2cc(Oc3ccc4c(c3)C(=O)OC4=O)ccc21`: the Potency result in assay [1], in assay [19], in assay [3], in assay [4], in assay [14] and in assay [15] was “inactive” in each case. For the same compound, the Potency result in [11], in [16] and in assay [17] was “inactive” throughout. The compound was classed as inactive in assay [13], in [5], in assay [6], in [8], in assay [18] and in [12]. In addition, the call with Aromatase (Homo sapiens) was inactive.
